Here are results for 69 molecules from PubChem BioAssay (Tox21).

Test [1] is described as follows: cAMP Responsive Elements (CRE) small molecule antagonists, cell-based qHTS assay: qHTS cell viability counter screen (AID 2060913). Further: nearly all actives have a fitted effect of over 40% in size. An outline of the steps:
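Cytotoxicity counter screen multiplexed with the CRE-bla antagonist read: HEK293T cells in DMEM with dialyzed FBS and 25 mM HEPES were treated 3 hrs under 0.25 uM final NKH477, then viability measured by CellTiter-Glo luminescence.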

Test [2] can be described thus: cAMP Responsive Elements (CRE) small molecule agonists, cell-based qHTS assay: qHTS cell viability counter screen (AID 2060914). Further: nearly all actives have a fitted effect of over 50% in size. An outline of the steps: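 Cytotoxicity was measured as ATP luminescence (CellTiter-Glo, 30 min at room temperature) in the same wells as the CRE-bla FRET read-out. HEK293T CRE-bla cells had 3 h compound exposure at 37C/5% CO2.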
In general terms: qHTS replaces the single test concentration by a dilution series.

The structures appear in SMILES notation. Inconclusive results are not listed. Unmarked numbers belong to inactive results. Active and inactive are the calls of the source. The call rests on the fitted dose curve; in most records, active means well fitted cell-killing curve with a large enough effect in the repeat runs; inconclusive means weak or mixed curves, or effect the other way; inactive means flat fitted curve, though single readings scatter.
On the % scale 0 is the no-effect control and ±100 the full control effect.

As to `Cc1c(C(=O)O)c(O)cc2c1C(=O)c1c(O)c([C@@H]3O[C@H](CO)[C@@H](O)[C@H](O)[C@H]3O)c(O)c(O)c1C2=O`, the Potency result in test [1] and in test [2] was “inactive” throughout.

Consider `CCOC(=O)CC(=O)c1ccccc1`, for which the Potency result in test [1] and in test [2] was “inactive” throughout.

Turning to `CCOC(=O)CCC(C)=O`, the Potency entry in test [1] and in test [2] was “inactive” each time.

On to `CCCCCCCCCCCC(=O)N(C)CC(=O)O`, for which, in test [1], the viability change, negative = cytotoxic was 1.91% [at 8.39 µM]. Further, the activity change, negative = cytotoxicity in test [2] was 0.181% [at 8.39 µM].

Take `CCCCCCCCCCC(=O)O`: the Potency entry in test [1] and in test [2] was “inactive” throughout.

Take `CN1CCC(=C2c3ccccc3CCc3sccc32)CC1`: the Potency result in test [1] and in test [2] was “inactive” each time.

Take `OC1CCCCCCCCCCC1`: the Potency result in test [1] and in test [2] was “inactive” in each case.

In the case of `Nc1ccc(O)c(N)c1`, the Potency result in test [1] and in test [2] was “inactive” in each case.

Consider `O=C1CCCCCCCCCCCN1`, for which the Potency entry in test [1] and in test [2] was “inactive” throughout.

Take `CC(C)=CCC/C(C)=C/CC/C(C)=C/CO`: the Potency entry in test [1] and in test [2] was “inactive” each time.

Regarding `Cc1cccc(Br)c1`, the Potency entry in test [1] and in test [2] was “inactive” throughout.

Consider `COc1ccc2c(c1)c(CC(=O)OCC(=O)O)c(C)n2C(=O)c1ccc(Cl)cc1`, for which the Potency result in test [1] and in test [2] was “inactive” in each case.

`BrC1CCC(Br)C(Br)CCC(Br)C(Br)CCC1Br` (stereo not drawn): the Potency result in test [1] and in test [2] was “inactive” each time.

For the molecule `C=C(C)[C@@H]1CC[C@@H](C)C[C@@H]1O`, the Potency result in test [1] and in test [2] was “inactive” in each case.

With `CCOc1ccc(NC(=O)CC(C)O)cc1` (stereo not drawn), the Potency result in test [1] and in test [2] was “inactive” throughout.

For the molecule `C[C@]12C=CC(=O)C=C1[C@@H](F)C[C@@H]1[C@@H]2[C@@H](O)C[C@@]2(C)[C@H]1CC[C@]2(O)C(=O)CO`, the Potency result in test [1] and in test [2] was “inactive” in each case.

For `Cc1cccc(C)c1O`, the Potency result in test [1] and in test [2] was “inactive” in each case.

Take `COCCOCCOCCOCCOC`: the Potency entry in test [1] and in test [2] was “inactive” in each case.

Regarding `CC(C)CCOC(=O)/C=C/c1ccccc1`, the Potency result in test [1] and in test [2] was “inactive” in each case.

Consider `O=C1[C@H]2CCCC[C@H]2C(=O)N1CCCCN1CCN(c2nsc3ccccc23)CC1`, for which the Potency result in test [1] and in test [2] was “inactive” each time.

For `CC(c1cc(C(C)(C)C)cc(C(C)(C)C)c1O)c1cc(C(C)(C)C)cc(C(C)(C)C)c1O`, the Potency entry in test [1] and in test [2] was “inactive” each time.

`O=C(Cl)c1cccc([N+](=O)[O-])c1`: the Potency entry in test [1] and in test [2] was “inactive” each time.

Consider `CCCCCCCCCCOC(C)=O`, for which the Potency result in test [1] and in test [2] was “inactive” each time.

Regarding `CO[C@]1(NC(=O)CSC(F)F)C(=O)N2C(C(=O)O)=C(CSc3nnnn3CCO)CO[C@H]21`, the Potency entry in test [1] and in test [2] was “inactive” in each case.

Take `CNCC[C@@H](Oc1ccccc1C)c1ccccc1`: the Potency entry in test [1] and in test [2] was “inactive” in each case.

For `O=C1CCCCCO1`, the Potency result in test [1] and in test [2] was “inactive” in each case.

As to `C(=C(c1ccccc1)c1ccccc1)c1ccccc1`, the Potency result in test [1] and in test [2] was “inactive” throughout.

Consider `CC(C)OC=O`, for which the Potency result in test [1] and in test [2] was “inactive” in each case.

Take `CC(=O)CC(c1ccccc1)c1c(O)c2ccccc2oc1=O` (stereo not drawn): the Potency result in test [1] and in test [2] was “inactive” throughout.

In the case of `CCOC(=O)C1=NN(c2ccc(Cl)cc2Cl)C(C)(C(=O)OCC)C1` (stereo not drawn), the Potency result in test [1] and in test [2] was “inactive” throughout.

For the molecule `C=CCc1ccc(O)c(OC)c1`, the Potency entry in test [1] and in test [2] was “inactive” in each case.

In the case of `CC(C)(C)Cl`, the Potency result in test [1] and in test [2] was “inactive” throughout.

As for `CCCCOCCOC(=O)c1cccnc1`, the Potency entry in test [1] and in test [2] was “inactive” each time.

Turning to `O=c1c2ccccc2oc2ccccc12`, the Potency result in test [1] and in test [2] was “inactive” throughout.

Turning to `Nc1nccs1`, the Potency result in test [1] and in test [2] was “inactive” in each case.

Turning to `CCCCCCCCCI`, the Potency entry in test [1] and in test [2] was “inactive” each time.

Take `CCCCCCOCCOCCO`: the Potency result in test [1] and in test [2] was “inactive” in each case.

As to `C[C@H]1[C@@H](c2ccccc2)NC(=O)N1C`, the Potency result in test [1] and in test [2] was “inactive” throughout.

As for `ClC/C=C\CCl`, the Potency result in test [1] and in test [2] was “inactive” in each case.

For `O=C1OCCN1/N=C/c1ccc([N+](=O)[O-])o1`, the Potency result in test [1] and in test [2] was “inactive” in each case.

On to `Cc1ccnc(N)c1`, for which the Potency entry in test [1] and in test [2] was “inactive” throughout.

As for `CC1=NN(c2cc(S(=O)(=O)O)ccc2Cl)C(=O)C1N=Nc1ccccc1` (stereo not drawn), the Potency entry in test [1] and in test [2] was “inactive” in each case.

In the case of `CC(CO)(CO)C(=O)O`, the Potency result in test [1] and in test [2] was “inactive” each time.

On to `CCOC(=O)C(=O)c1csc(NC=O)n1`, for which the Potency entry in test [1] and in test [2] was “inactive” each time.

Take `Cc1cc(CC(=O)O)n(C)c1C(=O)c1ccc(Cl)cc1`: the Potency entry in test [1] and in test [2] was “inactive” throughout.

For the molecule `NC(=O)N/N=C/c1ccc([N+](=O)[O-])o1`, the Potency entry in test [1] and in test [2] was “inactive” throughout.

Turning to `O=C=NCC1CCCC(CN=C=O)C1` (stereo not drawn), the Potency entry in test [1] and in test [2] was “inactive” each time.

Regarding `Nc1ccc(NC(=O)c2ccc(N)cc2)cc1`, the Potency result in test [1] and in test [2] was “inactive” each time.

`CCC(=O)O[C@H]1[C@H](O[C@@H]2[C@@H](C)[C@H](O[C@H]3C[C@@](C)(OC)[C@@H](O)[C@H](C)O3)[C@@H](C)C(=O)O[C@H](CC)[C@@](C)(O)[C@H](O)[C@@H](C)C(=O)[C@H](C)C[C@@]2(C)O)O[C@H](C)C[C@@H]1N(C)C`: the Potency result in test [1] and in test [2] was “inactive” in each case.

Consider `CO[Si](CCCNCCNCCN)(OC)OC`, for which the Potency entry in test [1] and in test [2] was “inactive” each time.

In the case of `Nc1nc2c(ncn2CCC(CO)CO)c(=O)[nH]1`, the Potency result in test [1] and in test [2] was “inactive” each time.

For the molecule `CN1CCN(CCCN2c3ccccc3Sc3ccc(Cl)cc32)CC1`, the Potency result in test [1] and in test [2] was “inactive” in each case.

With `CN1CCC(=C2c3ccccc3Sc3ccccc32)CC1`, the Potency entry in test [1] and in test [2] was “inactive” throughout.

Take `COc1cc(NS(=O)(=O)c2ccc(N)cc2)ncn1`: the Potency entry in test [1] and in test [2] was “inactive” throughout.

Take `CC(=O)CC(C)(C)C1CCCCC1`: the Potency entry in test [1] and in test [2] was “inactive” throughout.

`CC(=O)N[C@@H](CCC(=O)O)C(=O)O`: the Potency entry in test [1] and in test [2] was “inactive” in each case.

Regarding `CCOC(=O)[C@@H](C)Oc1ccc(Oc2nc3ccc(Cl)cc3o2)cc1`, the Potency entry in test [1] and in test [2] was “inactive” throughout.

As to `CC(=O)/C=C/C1C(C)=CCC(C)C1(C)C` (stereo not drawn), the Potency entry in test [1] and in test [2] was “inactive” each time.

As for `CC1OC1C1CCC2(C)OC2C1` (stereo not drawn), the Potency entry in test [1] and in test [2] was “inactive” throughout.

`CC(C)C1OCCN1CCOC(=O)NCCCCCCNC(=O)OCCN1CCOC1C(C)C` (stereo not drawn): the Potency entry in test [1] and in test [2] was “inactive” throughout.

Turning to `O=NN(CCCl)C(=O)NCCCl`, the Potency result in test [1] and in test [2] was “inactive” throughout.

As for `O=C1OC(=O)c2ccccc21`, the Potency entry in test [1] and in test [2] was “inactive” each time.

Take `O=Cc1ccccc1O`: the Potency entry in test [1] and in test [2] was “inactive” throughout.

For the molecule `O=P(O)(O)OP(=O)(O)O`, the Potency result in test [1] and in test [2] was “inactive” in each case.

On to `C[C@@H](CN1CC(=O)NC(=O)C1)N1CC(=O)NC(=O)C1`, for which the Potency entry in test [1] and in test [2] was “inactive” in each case.

Turning to `CN(C)CCCN(C)CCCN(C)C`, the Potency entry in test [1] and in test [2] was “inactive” in each case.

On to `CC(C)[C@H]1CC[C@H](C)C[C@@H]1O`, for which the Potency entry in test [1] and in test [2] was “inactive” each time.

As to `OCC(CO)(CBr)CBr`, the Potency result in test [1] and in test [2] was “inactive” each time.

Turning to `CC(C)(C)C(=O)O`, the Potency entry in test [1] and in test [2] was “inactive” in each case.
